Results filed as inconclusive are left out. Entries that show only a call come without a potency. Where a structure was tested more than once in an assay, its records may differ in their call. The source made the active and inactive calls. Unless noted, calls follow the shape of the full dose curve.
assay: qHTS assay to identify small molecule agonists of the endoplasmic reticulum stress response signaling pathway (AID 1159516; active = well fitted activation curve with a large enough effect in the signal ratio in the repeat runs, not every such curve was filed as active; the % refers to the signal ratio); conditions: ESRE-bla HeLa, ER stress beta-lactamase reporter, 5 h; series mostly up to 61 µM
Method in brief: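 Reporter HeLa cells (ESRE-beta-lactamase) underwent 5 hr compound incubation at 37 C and 5% CO2 in quantitative HTS format. Detection followed 2 hr of FRET substrate loading at room temperature.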
Potency is read from the fitted curve at half-maximal effect.

Structure (SMILES)	Potency
Cc1cccc(Nc2ccccc2C(=O)O)c1C	inactive
[Na+]	inactive
Nc1cc(Cl)c(N)c(Cl)c1	inactive
IC(I)I	inactive
c1ccc2c(c1)[nH]c1ccccc12	inactive
CC(=O)Oc1c(C)c(C)c2c(c1C)CC[C@@](C)(CCC[C@H](C)CCC[C@H](C)CCCC(C)C)O2	inactive
O=C1OC2(c3ccccc31)c1cc(I)c(O)c(I)c1Oc1c2cc(I)c(O)c1I	inactive
Nc1ccc(N)c(Cl)c1	inactive
O=C(CCCN1CCC(O)(c2ccc(Cl)cc2)CC1)c1ccc(F)cc1	inactive
CCO[Si](CCCNC(N)=O)(OCC)OCC	inactive
OC[C@H]1O[C@@H]2O[C@H]3[C@H](O)[C@@H](O)[C@@H](O[C@H]4[C@H](O)[C@@H](O)[C@@H](O[C@H]5[C@H](O)[C@@H](O)[C@@H](O[C@H]6[C@H](O)[C@@H](O)[C@@H](O[C@H]7[C@H](O)[C@@H](O)[C@@H](O[C@H]1[C@H](O)[C@H]2O)O[C@@H]7CO)O[C@@H]6CO)O[C@@H]5CO)O[C@@H]4CO)O[C@@H]3CO	inactive
C=CN1CCCC1=O	inactive
C=C[C@H]1CN2CC[C@H]1C[C@H]2[C@H](O)c1ccnc2ccc(OC)cc12	inactive
CN(Cc1cnc2nc(N)nc(N)c2n1)c1ccc(C(=O)N[C@@H](CCC(=O)O)C(=O)O)cc1	inactive
O=C(O)CCCCCCCCCCCC(=O)O	inactive
Cc1ccc(N)c([N+](=O)[O-])c1	inactive
C[C@]12C=CC(=O)C=C1CC[C@H]1[C@@H]3C[C@@H](O)[C@](O)(C(=O)CO)[C@@]3(C)C[C@H](O)[C@@]12F	inactive
c1ccc2c(c1)ccc1cc3c(ccc4ccccc43)cc12	7.67 µM (active)
C=C[C@H]1CN2CC[C@H]1C[C@@H]2[C@@H](O)c1ccnc2ccc(OC)cc12	inactive
Nc1cc([N+](=O)[O-])ccc1C(=O)O	inactive

Structure (SMILES)	Potency
FC(F)(F)C(Cl)Br (stereo not drawn)	inactive
CCCN1C=CN(C)C1	inactive
CC1=CC(C)(C)Nc2ccccc21	inactive
C1COCCN1	inactive
O=C(O)c1ccc(O)cc1	inactive
COC(=O)C(C)Oc1ccc(Oc2ncc(C(F)(F)F)cc2Cl)cc1 (stereo not drawn)	inactive
CCCCCCCCCCC(CO)CCCCCCCC (stereo not drawn)	inactive
OC[C@@H](O)[C@@H](O[C@@H]1O[C@H](CO)[C@H](O)[C@H](O)[C@H]1O)[C@H](O)[C@@H](O)CO	inactive
[O-]/[N+](=N\O)c1ccccc1	inactive
Cc1ccc(C(C)(C)C)c(O)c1	inactive
CC(C)(C)c1cccc(C(C)(C)C)c1O	inactive
COCCOCCOCCO	inactive
CC/C=C\C/C=C\C/C=C\CCCCCCCC(=O)O	inactive
C[C@]12CC[C@@H]3c4ccc(O)cc4CC[C@H]3[C@@H]1CC[C@@H]2O	inactive
CN(C)C	inactive
CN(C)/N=N/c1nc[nH]c1C(N)=O	inactive
Cc1ccc(C(C)(C)C)cc1	inactive
CC/C(=C(/CC)c1ccc(O)cc1)c1ccc(O)cc1	inactive
C[N+](C)(C)CCO	inactive

assay: qHTS assay to identify small molecule agonists of the endoplasmic reticulum stress response signaling pathway - cell viability counter screen (AID 1159517); conditions: ESRE-bla HeLa viability, CellTiter-Glo luminescence, 5 h; series mostly up to 61 µM; also: nearly all actives have a fitted effect of over 50% in size
Method in brief: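 ESRE-bla HeLa cells, 1,500 per well, seeded overnight then treated with compounds for 5 hr at 37 C. After the beta-lactamase read, viability in the same wells is measured by CellTiter-Glo luminescence after 30 min at room temperature.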

Structure (SMILES)	Potency
Cc1cccc(Nc2ccccc2C(=O)O)c1C	inactive
[Na+]	inactive
Nc1cc(Cl)c(N)c(Cl)c1	inactive
IC(I)I	inactive
c1ccc2c(c1)[nH]c1ccccc12	inactive
CC(=O)Oc1c(C)c(C)c2c(c1C)CC[C@@](C)(CCC[C@H](C)CCC[C@H](C)CCCC(C)C)O2	inactive
O=C1OC2(c3ccccc31)c1cc(I)c(O)c(I)c1Oc1c2cc(I)c(O)c1I	inactive
Nc1ccc(N)c(Cl)c1	inactive
O=C(CCCN1CCC(O)(c2ccc(Cl)cc2)CC1)c1ccc(F)cc1	inactive
CCO[Si](CCCNC(N)=O)(OCC)OCC	inactive
OC[C@H]1O[C@@H]2O[C@H]3[C@H](O)[C@@H](O)[C@@H](O[C@H]4[C@H](O)[C@@H](O)[C@@H](O[C@H]5[C@H](O)[C@@H](O)[C@@H](O[C@H]6[C@H](O)[C@@H](O)[C@@H](O[C@H]7[C@H](O)[C@@H](O)[C@@H](O[C@H]1[C@H](O)[C@H]2O)O[C@@H]7CO)O[C@@H]6CO)O[C@@H]5CO)O[C@@H]4CO)O[C@@H]3CO	inactive
C=CN1CCCC1=O	inactive
C=C[C@H]1CN2CC[C@H]1C[C@H]2[C@H](O)c1ccnc2ccc(OC)cc12	inactive
CN(Cc1cnc2nc(N)nc(N)c2n1)c1ccc(C(=O)N[C@@H](CCC(=O)O)C(=O)O)cc1	inactive
O=C(O)CCCCCCCCCCCC(=O)O	inactive
Cc1ccc(N)c([N+](=O)[O-])c1	inactive
C[C@]12C=CC(=O)C=C1CC[C@H]1[C@@H]3C[C@@H](O)[C@](O)(C(=O)CO)[C@@]3(C)C[C@H](O)[C@@]12F	inactive
c1ccc2c(c1)ccc1cc3c(ccc4ccccc43)cc12	inactive
C=C[C@H]1CN2CC[C@H]1C[C@@H]2[C@@H](O)c1ccnc2ccc(OC)cc12	inactive
Nc1cc([N+](=O)[O-])ccc1C(=O)O	inactive

Structure (SMILES)	Potency
FC(F)(F)C(Cl)Br (stereo not drawn)	inactive
CCCN1C=CN(C)C1	inactive
CC1=CC(C)(C)Nc2ccccc21	inactive
C1COCCN1	inactive
O=C(O)c1ccc(O)cc1	inactive
COC(=O)C(C)Oc1ccc(Oc2ncc(C(F)(F)F)cc2Cl)cc1 (stereo not drawn)	inactive
CCCCCCCCCCC(CO)CCCCCCCC (stereo not drawn)	inactive
OC[C@@H](O)[C@@H](O[C@@H]1O[C@H](CO)[C@H](O)[C@H](O)[C@H]1O)[C@H](O)[C@@H](O)CO	inactive
[O-]/[N+](=N\O)c1ccccc1	inactive
Cc1ccc(C(C)(C)C)c(O)c1	inactive
CC(C)(C)c1cccc(C(C)(C)C)c1O	inactive
COCCOCCOCCO	inactive
CC/C=C\C/C=C\C/C=C\CCCCCCCC(=O)O	inactive
C[C@]12CC[C@@H]3c4ccc(O)cc4CC[C@H]3[C@@H]1CC[C@@H]2O	inactive
CN(C)C	inactive
CN(C)/N=N/c1nc[nH]c1C(N)=O	inactive
Cc1ccc(C(C)(C)C)cc1	inactive
CC/C(=C(/CC)c1ccc(O)cc1)c1ccc(O)cc1	54.9 µM (active) and inactive
C[N+](C)(C)CCO	inactive
